Data on 12 compounds can be found in PubChem BioAssay.

Test [1] deals with Wnt5a (protein binding on small-molecule microarray). Put plainly: Wnt5a binders on small-molecule microarray, primary screen, biophysical, 635/667 nm fluorescence (AID 1142).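 Further: fluorescence read at 667 nm with signal to noise per printed feature.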 Conditions: 635 nm fluorescence, higher = more signal.
Test [2] in a line: cell viability in Huh7 cells, primary screen, cytotoxicity control for HCV replication inhibitor project, CellTiter-Glo luminescence, basal, 48 h (AID 1143).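 Further: Huh7 hepatoma cells carrying a hepatitis C replication reporter with no stimulus; test concentration not given here.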 Conditions: Huh7 HCV replicon, higher = more signal, called active from +8 up or from −8 down.
A short description of test [3]: P. aeruginosa biofilm formation inhibitors, primary screen, PAO1 strain, BacTiter-Glo luminescence, LB-PBS (AID 1144). The following applies: 12 h, higher = more signal.
Test [4] in a line: CREB reporter modulators without forskolin, primary screen, cell-based, PC12, CRE-LacZ reporter, unstimulated (AID 1145). The following applies: no forskolin, luminescence, 4.5 h, higher = more signal, called active from +8 up or from −8 down.
Test [5] can be described thus: CREB reporter modulators under forskolin, primary screen, cell-based, PC12, CRE-LacZ reporter, forskolin-stimulated (AID 1146).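 Further: PC12 cells with 6xCRE LacZ reporter stimulated by forskolin 10 µM; beta-galactosidase reporter signal reflecting CREB driven transcription.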 Conditions: luminescence, 4.5 h, higher = more signal, called active from +8 up or from −8 down.
Test [6] addresses Streptavidin (Streptomyces avidinii) (UniProt P22629). Nature of the test: streptavidin binders on small-molecule microarray, primary screen, artefact control for SMM compound annotation, biophysical, 635/667 nm fluorescence (AID 1147).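 Further: signal reflects streptavidin binding to arrayed compounds as a control protein.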 The following applies: streptavidin binding, higher = more signal.
A short description of test [7]: small-molecule binders of probe aInhba, primary screen, biochemical, small-molecule microarray, 635/667 nm fluorescence (AID 1148).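 Further: score merges 667nm spot fluorescence with signal-to-noise for antibody binding to printed compounds.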 The following applies: higher = more signal.
For test [8], the target named is Torsin-1A (Homo sapiens) (UniProt O14656). Nature of the test: torsin A binders from cell lysate, primary screen, small-molecule microarray, wild-type, 635/667 nm (AID 1149). Conditions: COS7 hTOR1A-WT lysate, 635 nm fluorescence, higher = more signal.
For test [9] the target is unchanged. Put plainly: small-molecule binders of mutant TOR1A in lysate, primary screen, cell lysate, small-molecule microarray, COS7 lysate, 635/667 nm fluorescence (AID 1150).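 Further: score pools 667 nm emission and signal to noise measuring lysate protein binding.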 Conditions: COS7 hTOR1A mutant lysate, 635 nm fluorescence, higher = more signal.
Test [10] has as its system Sonic hedgehog protein (Shh). Nature of the test: small-molecule binders of Shh protein, primary screen, biochemical, small-molecule microarray, 635/667 nm fluorescence (AID 1151).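 Further: Shh protein binding to compounds spotted on small-molecule microarray slides; score combines spot fluorescence intensity with signal-to-noise across triplicate slides.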 Conditions: small-molecule microarray binding, 635 nm fluorescence; higher = more signal.

SMILES strings stand for the structures. Active and inactive are the calls of the source. Unless noted, how the calls were made is not given here.

Chain of Streptavidin (Streptomyces avidinii) (P22629 whole entry, looked up): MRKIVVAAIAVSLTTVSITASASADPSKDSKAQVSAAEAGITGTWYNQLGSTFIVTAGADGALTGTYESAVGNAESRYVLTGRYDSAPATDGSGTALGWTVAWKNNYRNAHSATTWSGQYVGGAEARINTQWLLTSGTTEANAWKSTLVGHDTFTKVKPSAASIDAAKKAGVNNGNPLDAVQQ
Chain of Torsin-1A (Homo sapiens) (O14656 whole entry, looked up): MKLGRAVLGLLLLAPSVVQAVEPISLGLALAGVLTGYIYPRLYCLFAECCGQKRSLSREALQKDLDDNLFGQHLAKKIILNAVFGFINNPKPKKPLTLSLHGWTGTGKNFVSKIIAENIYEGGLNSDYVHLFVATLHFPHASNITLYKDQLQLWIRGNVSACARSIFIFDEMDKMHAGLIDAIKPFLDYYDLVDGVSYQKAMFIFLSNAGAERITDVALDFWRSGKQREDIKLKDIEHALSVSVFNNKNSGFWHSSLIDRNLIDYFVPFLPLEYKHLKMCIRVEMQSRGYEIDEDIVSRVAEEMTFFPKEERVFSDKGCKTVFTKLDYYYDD

For the compound `CC1=C2[C@@H](CCc3ccccc3)OB(O)C[C@@H]2n2c(=O)n(-c3ccccc3)c(=O)n2C1`, the composite z-score in test [1] is 0.207; in test [6] it was 0.156; in test [7], -0.0405; with Torsin-1A (Homo sapiens) [8] it was 0.0316; with Torsin-1A (Homo sapiens) [9], 0.111; in test [10] it was 0.724. The z-score is -0.382 (inactive) in test [2], 0.909 (inactive) in [3], 0.402 (inactive) in test [4] and -0.826 (inactive) in test [5].

As to `O=C1O[C@@H](c2ccccc2)[C@@H](c2ccccc2)N2[C@@H](c3ccc(O)cc3)[C@]3(C(=O)Nc4ccc(C#CC5(O)CCCCCC5)cc43)[C@@H](C(=O)N3CCCCCCC3)[C@H]12`, the composite z-score stood at 1.74 in [1]; 3.13 in test [6]; 1.67 in [7]; 2.71 in the test with Torsin-1A (Homo sapiens) [8]; 2.35 in the test with Torsin-1A (Homo sapiens) [9]; 2.27 in test [10]. Besides, the z-score was -2.41 (inactive) in test [2], -1.55 (inactive) in test [3], 0.362 (inactive) in [4] and -0.981 (inactive) in test [5].

`CC(C)=CCCC(C)=CC(O)C1C=CC2C(=O)N(c3ccccc3)C(=O)C2N1Nc1ccccc1` (stereo not given): the composite z-score turned out to be 0.744 in test [1]; 2.04 in test [6]; 0.596 in test [7]; 0.0777 with Torsin-1A (Homo sapiens) [8]; 0.253 in the test with Torsin-1A (Homo sapiens) [9]; 0.0068 in test [10]. The z-score in test [2] is 0.311 (inactive); in test [3], -0.786 (inactive); in test [4], 0.819 (inactive); in test [5] it was 1.7 (inactive).

On to `Cc1ccc([C@H]2C(C(=O)O)=C[C@@H](C)N2S(=O)(=O)c2ccc(C)cc2)cc1`, for which the composite z-score in [1] is -0.144; in test [6], 0.642; in [7] it was -0.0509; with Torsin-1A (Homo sapiens) [8] it was -0.948; with Torsin-1A (Homo sapiens) [9], -0.465; in test [10], -0.945. In addition, the z-score is -0.501 (inactive) in test [2], 0.759 (inactive) in test [3], -0.126 (inactive) in [4] and 1.32 (inactive) in [5].

As to `COCCOC(=O)N1C(=O)[C@@]2(c3cc(C#CCNC(N)=O)ccc31)[C@H](C(=O)N1CCc3cc(OC)c(OC)cc3C1)[C@H]1C(=O)O[C@H](c3ccccc3)[C@H](c3ccccc3)N1[C@@H]2c1ccc(OCCO)cc1`, the composite z-score in test [1] is 0.506; in [6] it was 0.287; in test [7], -0.418; in the test with Torsin-1A (Homo sapiens) [8], -0.136; with Torsin-1A (Homo sapiens) [9], 0.237; in [10], 1.95. Besides, the z-score in test [2] was -0.352 (inactive); in test [3], -1.42 (inactive); in test [4], -1.56 (inactive); in test [5], -0.549 (inactive).

With `CCOC(=O)C1=CC[C@@H](c2ccccc2Cl)N(S(=O)(=O)c2ccc(C)cc2)C1`, the composite z-score is 0.149 in test [1]; 0.884 in [6]; 0.0569 in [7]; 0.623 with Torsin-1A (Homo sapiens) [8]; 0.738 with Torsin-1A (Homo sapiens) [9]; -0.53 in [10]. Also, the z-score in test [2] is -5.35 (inactive); in test [3], -0.602 (inactive); in test [4], 0.173 (inactive); in test [5] it was -0.0077 (inactive).

As to `COc1ccc(C(O)C2C=CC3C(=O)N(c4ccccc4)C(=O)C3N2Nc2ccc([N+](=O)[O-])cc2)cc1OCc1ccccc1` (stereo not given), the composite z-score in test [1] was 1.43; in test [6], 0.935; in test [7] it was 1.16; with Torsin-1A (Homo sapiens) [8] it was -0.153; with Torsin-1A (Homo sapiens) [9], 0.159; in [10], -0.381. The z-score was -0.317 (inactive) in test [2], 0.208 (inactive) in [3], -0.387 (inactive) in [4] and -0.588 (inactive) in test [5].

Turning to `CC(C)CNC(=O)[C@@]1(c2ccc([N+](=O)[O-])cc2)CC(=O)N(CC23CC4CC(CC(C4)C2)C3)[C@@H]1c1ccc(CO)cc1I`, the composite z-score in test [1] stood at 0.777; in test [6] it was 0.574; in [7], 0.11; with Torsin-1A (Homo sapiens) [8], 0.283; with Torsin-1A (Homo sapiens) [9], 0.578; in [10], 2.02. Also, the z-score in [2] is -4.95 (inactive); in test [3], -0.266 (inactive); in test [4], 0.145 (inactive); in test [5], 1.07 (inactive).

`COCCOC(=O)N1C(=O)[C@@]2(c3cc(C#CC4=CCCCC4)ccc31)[C@H](C(=O)N1CCc3cc(OC)c(OC)cc3C1)[C@H]1C(=O)O[C@H](c3ccccc3)[C@H](c3ccccc3)N1[C@@H]2c1ccccc1OCCO`: the composite z-score in test [1] is 0.192; in [6] it was 0.154; in test [7], 0.0939; in the test with Torsin-1A (Homo sapiens) [8] it was 0.198; with Torsin-1A (Homo sapiens) [9] it was 0.274; in test [10], 2.05. The z-score was -1.3 (inactive) in [2], 0.597 (inactive) in [3], 0.0736 (inactive) in test [4] and -1.14 (inactive) in test [5].

For the compound `CC(=O)NCCCC[C@@H]1NC(=O)[C@@H]2C[C@H](C(=O)NCCCCN(C)C)[C@H](c3ccc(O)cc3)N2C1=O`, the composite z-score in [1] was -0.465; in test [6], -0.506; in [7], -0.23; with Torsin-1A (Homo sapiens) [8], -0.893; in the test with Torsin-1A (Homo sapiens) [9] it was -0.88; in test [10], 0.54. Besides, the z-score in [2] is 0.0068 (inactive); in test [3], -1.02 (inactive); in [4], -0.809 (inactive); in test [5] it was -0.174 (inactive).

`CC(=CC1CCCCC1)[C@@H](NC(=O)c1ccc(C(F)(F)F)cc1)c1ccc(-c2ccccc2)cc1`: the composite z-score in [1] is -0.239; in test [6], 1.03; in test [7], 0.105; with Torsin-1A (Homo sapiens) [8] it was -0.514; with Torsin-1A (Homo sapiens) [9], -0.336; in [10] it was -0.129. Also, the z-score in test [2] is -0.992 (inactive); in test [3], -0.019 (inactive); in test [4], 0.587 (inactive); in test [5] it was 0.618 (inactive).

For `COCCOC(=O)N1C(=O)[C@@]2(c3cc(C#CCNC(N)=O)ccc31)[C@H](c1ccc(O)cc1)N1[C@H](c3ccccc3)[C@H](c3ccccc3)OC(=O)[C@H]1[C@@H]2C(=O)Nc1nc2ccccc2s1`, the composite z-score in test [1] was 0.327; in test [6], 0.454; in [7], -0.102; with Torsin-1A (Homo sapiens) [8], 0.518; in the test with Torsin-1A (Homo sapiens) [9] it was 0.587; in [10], 1.34. In addition, the z-score in test [2] is -2.61 (inactive); in test [3], -2.43 (inactive); in test [4], -0.463 (inactive); in test [5], -1.5 (inactive).
